The term AC50 denotes the concentration giving half of the maximal activity seen.

Read-out in test [1]: Vascular endothelial growth factor receptor 2 (Homo sapiens) (UniProt P35968)
The experiment in a line: BSK_4H_VEGFRII: BioMAP Diversity Plus: 4H Assay for Vascular endothelial growth factor receptor 2 (VEGFR2) Biomarker Activity (AID 2283031).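 On AC50: cell-surface VEGFR2 protein level quantified by ELISA.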 The conditions noted are these: primary human endothelial cells (HUVEC); actives raise or lower the signal. The method in brief: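 In this multiplexed HUVEC system, biomarker ELISA was performed after 24 h chemical exposure. Parallel SRB staining (TCA fixation, 560 nm) tracked cytotoxicity; DMSO served as baseline.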

Read-out in test [2]: Human Leukocyte Antigen - DR isotype (HLADR), HLA-DRA (gene 3122)
The experiment in a line: BSK_BE3C_HLADR: BioMAP Diversity Plus: BE3C Assay for Human Leukocyte Antigen - DR isotype (HLADR) Biomarker Activity (AID 2283032). The conditions noted are these: primary human bronchial epithelial cells; actives raise or lower the signal. The method in brief: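 ELISA read-out of HLA-DR on human lung bronchial epithelial primary cells, measured 24 h post-dosing. Both increases and decreases were scored relative to DMSO vehicle.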

Read-out in test [3]: Vascular cell adhesion molecule 1 (VCAM1), VCAM1 (gene 7412)
The experiment in a line: BSK_4H_VCAM1: BioMAP Diversity Plus: 4H Assay for Vascular cell adhesion molecule 1 (VCAM1) Biomarker Activity (AID 2283033).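 On outcome: cell-surface VCAM-1 protein measured by ELISA.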 Conditions: primary human endothelial cells (HUVEC); actives raise or lower the signal. The method in brief:
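ELISA read-out of VCAM-1 on human umbilical vein endothelium 24 hours after chemical dosing; gain or loss of signal was fitted relative to DMSO, with sulforhodamine B staining of parallel cultures flagging overt cytotoxicity.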

Read-out in test [4]: Interferon-gamma inducible Protein 10 (IP10), CXCL10 (gene 3627)
Briefly: BSK_BE3C_IP10: BioMAP Diversity Plus: BE3C Assay for Interferon-gamma inducible Protein 10 (IP10) Biomarker Activity (AID 2283034). The conditions noted are these: primary human bronchial epithelial cells; actives raise or lower the signal. The method in brief:
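Chemical is dosed onto human lung bronchial epithelial primary cells, cultures are incubated 24 h, and IP-10 is then quantified by ELISA. Gain or loss of signal is fitted in both directions relative to DMSO.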

Read-out in test [5]: Monokine induced gamma interferon (MIG), CXCL9 (gene 4283)
The experiment in a line: BSK_BE3C_MIG: BioMAP Diversity Plus: BE3C Assay for Monokine induced gamma interferon (MIG) Biomarker Activity (AID 2283035). Conditions: primary human bronchial epithelial cells; actives raise or lower the signal. The method in brief: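 Primary human bronchial epithelial cells treated for 24 h; MIG levels measured by ELISA, fitted bidirectionally versus DMSO. Parallel SRB total-protein staining assessed cytotoxicity.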

Read-out in test [6]: Transforming growth factor beta 1 (TGFb1), TGFB1 (gene 7040)
Briefly: BSK_BE3C_TGFb1: BioMAP Diversity Plus: BE3C Assay for Transforming growth factor beta 1 (TGFb1) Biomarker Activity (AID 2283036;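 on outcome: TGF-b1 protein level measured by ELISA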). Conditions: primary human bronchial epithelial cells; actives raise or lower the signal. The method in brief:
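Primary human lung bronchial epithelial cells; compound exposure 24 h; TGF-b1 by ELISA; bidirectional fit, DMSO baseline. Parallel SRB total-protein staining for cytotoxicity.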

Read-out in test [7]: Plasminogen activator inhibitor-1 (PAI1), SERPINE1 (gene 5054)
Briefly: BSK_BE3C_PAI1: BioMAP Diversity Plus: BE3C Assay for Plasminogen activator inhibitor-1 (PAI1) Biomarker Activity (AID 2283037). The conditions noted are these: primary human bronchial epithelial cells; actives raise or lower the signal. The method in brief:
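Primary human lung bronchial epithelial cells; chemical dosing; 24 h; PAI-1 measured by ELISA; bidirectional fit referenced to DMSO as negative control.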

Read-out in test [8]: urokinase plasminogen activator (uPA), PLAU (gene 5328)
The experiment in a line: BSK_BE3C_uPA: BioMAP Diversity Plus: BE3C Assay for urokinase plasminogen activator (uPA) Biomarker Activity (AID 2283038).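 On outcome: uPA protein level quantified by ELISA in cell cultures; uPA read one day after compound addition.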 Conditions: primary human bronchial epithelial cells; actives raise or lower the signal. The method in brief: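 Using confluent primary human lung bronchial epithelial cultures, we dosed chemicals, waited 24 h, then ran a uPA ELISA, fitting bidirectionally against DMSO.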

Read-out in test [9]: Urokinase-type plasminogen activator receptor (uPAR), PLAUR (gene 5329)
The experiment in a line: BSK_BE3C_uPAR: BioMAP Diversity Plus: BE3C Assay for Urokinase-type plasminogen activator receptor (uPAR) Biomarker Activity (AID 2283039).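 On outcome: cells exposed to compound for one day before measurement.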 The conditions noted are these: primary human bronchial epithelial cells; actives raise or lower the signal. The method in brief:
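Human bronchial epithelial primary cells; chemical exposure 24 h; uPAR by ELISA; bidirectional fit vs DMSO control.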

Read-out in test [10]: Interleukin-6 (IL6), IL6 (gene 3569)
Briefly: BSK_CASM3C_IL6: BioMAP Diversity Plus: CASM3C Assay for Interleukin-6 (IL6) Biomarker Activity for (AID 2283040). The conditions noted are these: primary human coronary artery smooth muscle cells; actives raise or lower the signal.

Read-out in test [11]: Tissue plasminogen activator (tPA), PLAT (gene 5327)
The experiment in a line: BSK_BE3C_tPA: BioMAP Diversity Plus: BE3C Assay for Tissue plasminogen activator (tPA) Biomarker Activity (AID 2283041).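 On outcome: tPA level quantified by ELISA one day after compound addition.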 Conditions: primary human bronchial epithelial cells; actives raise or lower the signal. The method in brief:
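Primary human lung bronchial epithelial cultures receive test chemical; after 24 h, tPA is quantified by ELISA, and gain or loss of signal is fitted bidirectionally relative to DMSO baseline.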

Read-out in test [12]: Interleukin-8 (IL8), CXCL8 (gene 3576)
The experiment in a line: BSK_CASM3C_IL8: BioMAP Diversity Plus: CASM3C Assay for Interleukin-8 (IL8) Biomarker Activity (AID 2283042).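 Further: IL-8 protein level quantified by ELISA.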 Conditions: primary human coronary artery smooth muscle cells; actives raise or lower the signal.

Read-out in test [13]: Human Leukocyte Antigen - DR isotype (HLADR), HLA-DRA (gene 3122)
The experiment in a line: BSK_CASM3C_HLADR: BioMAP Diversity Plus: CASM3C Assay for Human Leukocyte Antigen - DR isotype (HLADR) Biomarker Activity (AID 2283043).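 Further: cell-surface HLA-DR protein level quantified by ELISA.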 The conditions noted are these: primary human coronary artery smooth muscle cells; actives raise or lower the signal.

Read-out in test [14]: Macrophage colony-stimulating factor (MCSF), CSF1 (gene 1435)
The experiment in a line: BSK_CASM3C_MCSF: BioMAP Diversity Plus: CASM3C Assay for Macrophage colony-stimulating factor (MCSF) Biomarker Activity (AID 2283044).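 Further: M-CSF protein amount quantified by ELISA after 24 h exposure.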 The conditions noted are these: primary human coronary artery smooth muscle cells; actives raise or lower the signal.

Read-out in test [15]: Low-density lipoprotein receptor (LDLR), LDLR (gene 3949)
The experiment in a line: BSK_CASM3C_LDLR: BioMAP Diversity Plus: CASM3C Assay for Low-density lipoprotein receptor (LDLR) Biomarker Activity (AID 2283045).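 Further: LDLR protein level on the cell surface quantified by ELISA.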 Conditions: primary human coronary artery smooth muscle cells; actives raise or lower the signal.

Read-out in test [16]: Monocyte Chemoattractant Protein-1 (MCP1), CCL2 (gene 6347)
The experiment in a line: BSK_CASM3C_MCP1: BioMAP Diversity Plus: CASM3C Assay for Monocyte Chemoattractant Protein-1 (MCP1) Biomarker Activity (AID 2283046).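 Further: MCP-1 level quantified by ELISA 24 h after dosing.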 The conditions noted are these: primary human coronary artery smooth muscle cells; actives raise or lower the signal.

A short description of test [17]: BSK_CASM3C_Proliferation: Cell Proliferation Assessment in the BioMAP Diversity Plus: CASM3C Assay (AID 2283047).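 Further: sulforhodamine B total protein stain as relative cell number at 560 nm; sub-confluent cells exposed 48 h before staining; fitted both ways against DMSO so gain or loss of cell number.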 Conditions: primary human coronary artery smooth muscle cells.
Read-out in test [18]: Monokine induced gamma interferon (MIG), CXCL9 (gene 4283)
The experiment in a line: BSK_CASM3C_MIG: BioMAP Diversity Plus: CASM3C Assay for Monokine induced gamma interferon (MIG) Biomarker Activity (AID 2283048). Conditions: primary human coronary artery smooth muscle cells; actives raise or lower the signal.

Read-out in test [19]: serum amyloid A (SAA), SAA1 (gene 6288)
The experiment in a line: BSK_CASM3C_SAA: BioMAP Diversity Plus: CASM3C Assay for serum amyloid A (SAA) Biomarker Activity (AID 2283049).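 Further: SAA protein level quantified by ELISA.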 Conditions: primary human coronary artery smooth muscle cells; actives raise or lower the signal.

Test [20] is described as follows: BSK_CASM3C_SRB: Viability Assessment in the BioMAP Diversity Plus: CASM3C Assay (AID 2283050).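 Further: total protein by SRB staining as cytotoxicity measure in parallel cultures.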 Conditions: primary human coronary artery smooth muscle cells.

Molecules are shown by their SMILES. The source made the active and inactive calls. How the source made its calls: active means hit-call score of the fitted dose curve at least 0.9, where 1 is the maximum; inactive means score below 0.9.

Turning to `O=P1(N(CCCl)CCCl)NCCCO1` (stereo not drawn), the result in test [1], in test [2], in test [3], in test [4], in test [5] and in [6] was inactive. Also, the outcome in test [7], in test [8], in test [9], in [10], in test [11] and in test [12] was inactive. Also, the result in test [13], in test [14], in test [15], in [16], in test [17] and in [18] was inactive. Moreover, the result in test [19] and in test [20] was inactive.
With `N#Cc1c(-c2ccc(Cl)cc2)[nH]c(C(F)(F)F)c1Br`, the AC50 in test [1] was 0.016 µM (active); in test [2], 4.08 µM (active); in [3], 1.69 µM (active); in test [4], 4.45 µM (active); in test [5], 25.4 µM (active); in [6], 0.0307 µM (active). Moreover, the AC50 is 0.656 µM (active) in test [9]; 1.18 µM (active) in [10]; 0.277 µM (active) in [12]; 0.36 µM (active) in test [13]; 20 µM (active) in [14]; 20 µM (active) in test [15]. Besides, the AC50 is 0.0939 µM (active) in [16]; 0.779 µM (active) in [17]; 11.5 µM (active) in [18]; 6.57 µM (active) in test [19]; 0.865 µM (active) in test [20]. Further, the outcome in test [7], in [8] and in test [11] was inactive.
On to `CC(C)(C)c1ccc(O)cc1`, for which the outcome in [1], in test [2], in test [3], in test [4], in test [5] and in test [6] was inactive. Also, the result in [7], in test [8], in [9], in test [10], in test [11] and in test [12] was inactive. Further, the result in test [13], in test [14], in test [15], in test [16], in test [17] and in test [18] was inactive. Also, the outcome in test [19] and in test [20] was inactive.
Turning to `O=c1ssc(Cl)c1Cl`, the result in test [1], in test [12] and in [15] was inactive. Moreover, the AC50 in [2] is 8.51 µM (active); in test [3], 3.91 µM (active); in test [4] it was 3.38 µM (active); in test [5], 12.6 µM (active); in test [6], 14.8 µM (active); in test [7], 11.7 µM (active). Moreover, the AC50 was 9.31 µM (active) in test [8]; 12.2 µM (active) in [9]; 4.33 µM (active) in [10]; 7.68 µM (active) in test [11]; 3.54 µM (active) in test [13]; 5.46 µM (active) in test [14]. The AC50 was 5.7 µM (active) in [16]; 1.69 µM (active) in test [17]; 24.4 µM (active) in test [18]; 1.4 µM (active) in test [19]; 3.99 µM (active) in test [20].
`O=C(O)C(F)(F)C(F)(F)C(=O)O`: the outcome in [1], in [2], in [3], in [4], in [5] and in test [7] was inactive. Moreover, the outcome in [8], in test [9], in test [10], in test [11], in test [12] and in [13] was inactive. In addition, the result in test [14], in test [15], in [16], in test [17], in test [18] and in [19] was inactive. Moreover, in [20], the result was inactive.
Take `OCC(F)(F)OC(F)(F)C(F)(F)OC(F)(F)CO`: the outcome in test [1], in test [2], in [3], in test [4], in test [5] and in [7] was inactive. Also, the result in test [8], in [9], in [10], in test [11], in test [12] and in test [13] was inactive. For the same molecule, the outcome in [14], in [15], in [16], in [17], in test [18] and in [19] was inactive. For the same molecule, in [20], the outcome was inactive.
Consider `CCCCC(CC)COC(=O)c1c(Br)c(Br)c(Br)c(Br)c1C(=O)OCC(CC)CCCC` (stereo not drawn), for which the result in test [1], in test [2], in test [3], in test [4], in test [5] and in [6] was inactive. The outcome in [7], in test [8], in [9], in test [10], in test [11] and in [12] was inactive. The result in test [13], in test [14], in test [15], in test [16], in test [17] and in [18] was inactive. Further, the outcome in [20] was inactive. Moreover, in [19], the AC50 was 14.7 µM (active).

Values taken from PubChem BioAssay (EPA / NIEHS).
